Usually inhibition stands for the change of the read-out against control, counted positive when it falls.

Assay [1] is described as follows: antimalarial activity against Dd2 strain (AID 2302;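 active = growth inhibition above 50% at the single 2 µM test dose, taken to imply half-maximal potency below 2 µM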;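 also: 0% = DMSO untreated growth and 100% = chloroquine plus artemisinin killed control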). To be noted: P. falciparum Dd2 in RBCs, LDH growth readout, 72 h; at 2 µM; stronger effect = higher value.
The nature of assay [2]: HepG2 cytotoxicity, primary screen, cytotoxicity control for P. falciparum antimalarial project, cell-based, ATP luminescence (AID 2303;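 active = inhibition above 50%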;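 also: 0% = DMSO wells and 100% = digitonin-killed cells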). To be noted: HepG2 viability, 24-48 h, at 10 µM, stronger effect = higher value.
In assay [3] the target is L-lactate dehydrogenase (Plasmodium falciparum (isolate CDC / Honduras)) (UniProt Q27743). Put plainly: PfLDH activity inhibition – cell lysate, 3D7 strain, counter-screen for P. falciparum growth inhibition project (AID 2304).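 Also: 0% = vehicle and 100% = reference inhibitor.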 To be noted: P. falciparum 3D7 crude extract, LDH APAD/NBT absorbance; at 2 µM; stronger effect = higher value. On the technique in general: The purpose of a counterscreen is to sort out artefacts and off-target activity.

Assay [4] is described as follows: inhibition of 3D7 malaria parasite growth – strain 3D7 (AID 2306).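 Also: 0% = DMSO wells and 100% = chloroquine plus artemisinin control wells.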 To be noted: P. falciparum 3D7 erythrocytic growth, LDH absorbance, 72 h; at 2 µM; stronger effect = higher value.
Assay [5] has as its target Calcium-dependent protein kinase 1 (Plasmodium falciparum (isolate 3D7)) (UniProt P62344). Briefly: PfCDPK1 kinase inhibitors, biochemical, TCAMS library (AID 1159585; cut-off not given, nearly all actives have IC50 up to about 0.98 µM;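 also: inhibitors leave more ATP so luminescence rises with inhibition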). To be noted: recombinant PfCDPK1, Kinase-Glo ATP depletion luminescence. In general terms: Kinase-Glo measures the ATP left after a reaction by luminescence.
For assay [6], the target named is Plasmodium falciparum protein kinase 6 (PK6, PF3D7_1337100) (UniProt Q8IDW1). Briefly: PfPK6 kinase inhibitors, biochemical, TCAMS library (AID 1159586). To be noted: recombinant PfPK6, Kinase-Glo ATP depletion luminescence.
Assay [7] concerns the target Protein kinase 7 (PK7), Plasmodium falciparum 3D7 (PF3D7_0213400) (UniProt Q7YTF7). Briefly: inhibition of Plasmodium PK7 catalytic activity – biochemical, TCAMS antimalarial set, Kinase-Glo luminescence (AID 1159587). To be noted: recombinant PfPK7, Kinase-Glo ATP depletion luminescence.
Assay [8] deals with Calcium-dependent protein kinase 4 (Plasmodium falciparum (isolate 3D7)) (UniProt Q8IBS5). Briefly: PfCDPK4 kinase inhibitors, biochemical, TCAMS library (AID 1159588; cut-off not given, nearly all actives have IC50 up to about 0.91 µM). To be noted: recombinant PfCDPK4, Kinase-Glo ATP depletion luminescence.

Values without a mark were called inactive. For some assays here: Measured potencies and affinities stand elsewhere. Active and inactive are the calls of the source. Unless noted, no rule for the calls is given here.

L-lactate dehydrogenase (Plasmodium falciparum (isolate CDC / Honduras)), sequence (Q27743 whole entry, looked up): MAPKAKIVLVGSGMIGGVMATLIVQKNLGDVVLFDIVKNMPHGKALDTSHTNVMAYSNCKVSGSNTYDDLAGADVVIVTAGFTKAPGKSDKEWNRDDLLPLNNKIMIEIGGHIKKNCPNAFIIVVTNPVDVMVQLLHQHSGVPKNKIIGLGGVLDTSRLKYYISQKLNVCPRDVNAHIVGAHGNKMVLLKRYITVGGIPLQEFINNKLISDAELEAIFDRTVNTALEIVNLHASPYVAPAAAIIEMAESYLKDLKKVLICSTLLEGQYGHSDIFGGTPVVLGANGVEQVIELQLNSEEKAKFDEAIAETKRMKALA
Calcium-dependent protein kinase 4 (Plasmodium falciparum (isolate 3D7)), sequence (Q8IBS5 whole entry, looked up): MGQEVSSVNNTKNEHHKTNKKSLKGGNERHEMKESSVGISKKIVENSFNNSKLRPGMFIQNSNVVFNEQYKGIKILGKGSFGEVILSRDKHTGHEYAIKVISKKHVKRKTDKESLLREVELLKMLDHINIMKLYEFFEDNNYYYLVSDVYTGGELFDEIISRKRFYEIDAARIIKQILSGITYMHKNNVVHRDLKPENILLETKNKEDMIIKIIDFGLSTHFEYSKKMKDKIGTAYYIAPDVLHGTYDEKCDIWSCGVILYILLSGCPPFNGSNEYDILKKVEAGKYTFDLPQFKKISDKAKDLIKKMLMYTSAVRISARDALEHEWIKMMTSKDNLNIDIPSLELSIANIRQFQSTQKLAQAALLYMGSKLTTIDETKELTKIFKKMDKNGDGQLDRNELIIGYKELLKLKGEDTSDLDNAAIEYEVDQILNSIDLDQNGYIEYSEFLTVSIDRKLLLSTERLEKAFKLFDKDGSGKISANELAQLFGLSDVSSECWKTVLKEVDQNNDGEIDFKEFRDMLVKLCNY
Calcium-dependent protein kinase 1 (Plasmodium falciparum (isolate 3D7)), sequence (P62344 whole entry, looked up): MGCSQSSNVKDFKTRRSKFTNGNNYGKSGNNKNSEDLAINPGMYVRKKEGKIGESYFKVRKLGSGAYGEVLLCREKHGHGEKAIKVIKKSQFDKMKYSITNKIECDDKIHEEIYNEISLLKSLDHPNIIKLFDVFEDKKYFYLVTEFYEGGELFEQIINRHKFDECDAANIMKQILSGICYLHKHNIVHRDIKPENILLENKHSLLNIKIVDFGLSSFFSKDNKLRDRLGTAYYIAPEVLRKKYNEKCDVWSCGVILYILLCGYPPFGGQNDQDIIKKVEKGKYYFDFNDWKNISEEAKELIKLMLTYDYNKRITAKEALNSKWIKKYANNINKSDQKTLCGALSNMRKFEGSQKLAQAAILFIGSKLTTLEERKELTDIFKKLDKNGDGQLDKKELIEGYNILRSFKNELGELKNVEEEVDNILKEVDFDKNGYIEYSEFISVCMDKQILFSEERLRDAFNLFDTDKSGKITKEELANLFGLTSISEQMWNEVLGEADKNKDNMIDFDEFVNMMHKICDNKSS
Plasmodium falciparum protein kinase 6 (PK6, PF3D7_1337100), sequence (Q8IDW1 1-305): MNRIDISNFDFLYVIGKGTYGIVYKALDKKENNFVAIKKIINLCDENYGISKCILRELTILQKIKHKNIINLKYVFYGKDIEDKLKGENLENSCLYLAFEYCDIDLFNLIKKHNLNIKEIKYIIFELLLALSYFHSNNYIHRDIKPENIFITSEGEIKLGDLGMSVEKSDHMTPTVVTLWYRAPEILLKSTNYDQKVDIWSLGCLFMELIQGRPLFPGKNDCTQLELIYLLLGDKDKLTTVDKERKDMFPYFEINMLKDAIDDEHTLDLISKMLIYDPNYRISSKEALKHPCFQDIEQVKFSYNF
Protein kinase 7 (PK7), Plasmodium falciparum 3D7 (PF3D7_0213400), sequence (Q7YTF7 1-343): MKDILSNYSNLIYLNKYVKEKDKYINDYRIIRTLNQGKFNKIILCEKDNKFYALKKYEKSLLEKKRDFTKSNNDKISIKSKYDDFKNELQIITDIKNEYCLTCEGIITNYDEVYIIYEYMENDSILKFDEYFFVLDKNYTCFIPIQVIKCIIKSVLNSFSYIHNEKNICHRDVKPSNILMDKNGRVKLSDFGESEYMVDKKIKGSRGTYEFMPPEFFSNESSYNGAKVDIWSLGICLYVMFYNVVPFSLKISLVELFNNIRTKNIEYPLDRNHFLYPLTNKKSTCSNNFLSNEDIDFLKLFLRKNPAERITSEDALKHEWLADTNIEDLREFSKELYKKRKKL

With `c1ccc(-c2nc(NC3CCCCC3)cc(C3CC3)n2)nc1`, the results for the growth inhibition in assay [1] and in assay [4] were 76% (active) and 97% (active), respectively. Moreover, the inhibition is 35% in assay [2] and 2% in assay [3]. Besides, the outcome in assay [5], in assay [6], in assay [7] and in assay [8] was inactive.

With `COc1cc(C(=O)NCCCN2CCN(c3cc(Cl)ccc3OC)CC2)ccc1-c1nc2cc(Cl)c(Cl)cc2[nH]1`, the growth inhibition was 99% (active) in assay [1] and 102% (active) in assay [4]. Moreover, the inhibition was 12% in assay [2] and -3% in assay [3]. The outcome in assay [5], in assay [6], in assay [7] and in assay [8] was inactive.

Regarding `Cc1ccc(-n2[nH]c(C)c(N=Nc3cccc(-c4cccc(NC(=O)OC(C)(C)C)c4)c3O)c2=O)cc1C`, the growth inhibition in assay [1] is 21%; in assay [4], 94% (active). In addition, the inhibition in assay [2] is 39%; in assay [3] it was -4%. Further, the result in assay [5], in assay [6], in assay [7] and in assay [8] was inactive.

As to `COc1ccc2c(c1)CC(CNC[C@H](O)c1cccc(Cl)c1)CC2` (some centres not stated), the growth inhibition is 73% (active) in assay [1] and 94% (active) in assay [4]. Moreover, the inhibition was 1% in assay [2] and 7% in assay [3]. The outcome in assay [5], in assay [6], in assay [7] and in assay [8] was inactive.

Regarding `COc1ccc2nccc(N3CCC(NCCNCc4cc5c(cn4)OCCO5)C3)c2n1` (configuration not stated), the growth inhibition in assay [1] is 3%; in assay [4] it was 99% (active). Besides, the inhibition in assay [2] was 8%; in assay [3], -3%. Further, the result in assay [5], in assay [6], in assay [7] and in assay [8] was inactive.

Take `Cc1cc(C)cc(OCC(O)CN(CCN2CCOCC2)C(=O)Nc2ccc(Br)cc2)c1` (configuration not stated): the growth inhibition in assay [1] is 19%; in assay [4] it was 85% (active). Also, the inhibition in assay [2] is 7%; in assay [3] it was 0%. Moreover, the outcome in assay [5], in assay [6], in assay [7] and in assay [8] was inactive.

On to `c1ccc(-c2nc(Nc3ccncc3)sc2-c2ccccc2)cc1`, for which the growth inhibition is 18% in assay [1] and 97% (active) in assay [4]. The figures for the inhibition in assay [2] and in assay [3] were -5% and 1%, respectively. The outcome in assay [5], in assay [6], in assay [7] and in assay [8] was inactive.

With `O=C(NC1CCCCN(Cc2ccccc2O)C1)c1ccc(-c2ccccc2)cc1` (configuration not stated), the results for the growth inhibition in assay [1] and in assay [4] were 61% (active) and 97% (active), respectively. Moreover, the values for the inhibition in assay [2] and in assay [3] were 21% and -3%, respectively. For the same molecule, the outcome in assay [5], in assay [6], in assay [7] and in assay [8] was inactive.

Consider `CN(C)c1ccc(Br)c(Br)c1`, for which the figures for the growth inhibition in assay [1] and in assay [4] were -4% and 86% (active), respectively. Besides, the inhibition in assay [2] is 17%; in assay [3], -5%. For the same molecule, the outcome in assay [5], in assay [6], in assay [7] and in assay [8] was inactive.

As to `CCCc1ccc(S(=O)(=O)Nc2ccc3c(c2)CCC3)cc1`, the growth inhibition is -1% in assay [1] and 96% (active) in assay [4]. The values for the inhibition in assay [2] and in assay [3] were 8% and 1%, respectively. The outcome in assay [5], in assay [6], in assay [7] and in assay [8] was inactive.

Turning to `COCCn1c(Sc2ncnc3sccc23)nc2ccccc21`, the figures for the growth inhibition in assay [1] and in assay [4] were 72% (active) and 95% (active), respectively. The inhibition in assay [2] was -8%; in assay [3], -6%. The result in assay [5], in assay [6], in assay [7] and in assay [8] was inactive.

For `c1ccc(-c2nc(Nc3nc4ccccc4[nH]3)[nH]c2-c2ccccc2)cc1`, the growth inhibition was 61% (active) in assay [1] and 96% (active) in assay [4]. Also, the inhibition in assay [2] is 14%; in assay [3], -5%. Further, the outcome in assay [5], in assay [6], in assay [7] and in assay [8] was inactive.

On to `COc1ccc2nccc([C@@H](O)CN3CCC(NC(=O)c4cccc(C(=O)c5ccccc5)c4)CC3)c2c1`, for which the growth inhibition in assay [1] and in assay [4] was 99% (active) each time. Also, the inhibition in assay [2] was 13%; in assay [3], 2%. For the same molecule, the result in assay [5], in assay [6], in assay [7] and in assay [8] was inactive.

Take `CC[C@H](N=C(Nc1ccc(-c2ccccc2)cc1)Nc1ccc(C#N)cc1O)c1ccccc1`: the growth inhibition in assay [1] is 97% (active); in assay [4] it was 99% (active). Also, the results for the inhibition in assay [2] and in assay [3] were -6% and 4%, respectively. Besides, the outcome in assay [5], in assay [6], in assay [7] and in assay [8] was inactive.

As for `COc1ccc(Oc2ccccc2CNCC2CCN(CC3CCCCC3)CC2)cc1`, the results for the growth inhibition in assay [1] and in assay [4] were 28% and 85% (active), respectively. In addition, the inhibition in assay [2] was 34%; in assay [3], -8%. The result in assay [5], in assay [6], in assay [7] and in assay [8] was inactive.

As for `CC(C)(C)c1ccc(-c2ccccc2CNC(=O)c2cccc(O)c2)cc1`, the figures for the growth inhibition in assay [1] and in assay [4] were 88% (active) and 99% (active), respectively. Besides, the inhibition in assay [2] is 3%; in assay [3] it was -2%. Moreover, the result in assay [5], in assay [6], in assay [7] and in assay [8] was inactive.

Consider `COc1ccc(NC(=O)c2ccc(C=Cc3ccc(C(F)(F)F)cc3)cc2)cc1N1CCN(C)CC1`, for which the growth inhibition was 47% in assay [1] and 99% (active) in assay [4]. Further, the inhibition in assay [2] was 46%; in assay [3], -6%. Also, the result in assay [5], in assay [6], in assay [7] and in assay [8] was inactive.

In the case of `CN1CCC(Oc2ccc(CN3CC[C@H](NC(=O)c4cccc(C#N)c4)C3)c3ccccc23)C1` (some centres not stated), the growth inhibition was 30% in assay [1] and 97% (active) in assay [4]. Also, the inhibition in assay [2] is 10%; in assay [3], -1%. For the same molecule, the outcome in assay [5], in assay [6], in assay [7] and in assay [8] was inactive.

Take `Cn1c(=N)n(CC(=O)OCc2ccc(OCc3ccccc3)cc2)c2ccccc21`: the growth inhibition is 74% (active) in assay [1] and 100% (active) in assay [4]. The results for the inhibition in assay [2] and in assay [3] were 5% and -5%, respectively. In addition, the result in assay [5], in assay [6], in assay [7] and in assay [8] was inactive.

These data come from PubChem BioAssay.
